Out of some 5,500 compounds screened, about 2,000 (36%) were called active. Not shown: some 18% with an inconclusive outcome. The list shows a part of the results. Unmarked numbers belong to inactive results. Cut-off read from the data, not from the text of the source: active = normalized growth mostly below about 0.91 (no sharp cut-off); inconclusive = no clear call, values can overlap the other calls; inactive = mostly above about 0.92.
Assay: chemical genetic growth profiling, strain panel (AID 1159580);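 note: tested at 20 µM; growth read once vehicle control cultures reached saturation at 30 °C; 1 = growth at the plate median or of vehicle wells; lower values mean less growth of the strain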
Conditions: growth OD

C=C[C@@H](C1=CC(=O)C(OC)=C(OC)C1=O)c1ccccc1
normalized growth (S. cerevisiae deletion strains, locus YKL009W, strain mrt4, stronger effect = lower value): 0.957
normalized growth (S. cerevisiae deletion strains, locus YKL068W, stronger effect = lower value): 1
normalized growth (S. cerevisiae deletion strains, locus YKL085W, strain MDH1 (second series), stronger effect = lower value): 0.936
normalized growth (S. cerevisiae deletion strains, locus YKL085W, strain MDH1, stronger effect = lower value): 0.936
normalized growth (S. cerevisiae deletion strains, locus YKL160W, strain elf1, stronger effect = lower value): 0.401 (active)
normalized growth (S. cerevisiae deletion strains, locus YKL190W, strain CNB1, stronger effect = lower value): 0.0937 (active)
normalized growth (S. cerevisiae deletion strains, locus YKR001C, strain vps1, stronger effect = lower value): 0.158 (active)
normalized growth (S. cerevisiae deletion strains, locus YKR026C, strain gcn3, stronger effect = lower value): 0.945
normalized growth (S. cerevisiae deletion strains, locus YKR091W, strain srl3, stronger effect = lower value): 0.95
normalized growth (S. cerevisiae deletion strains, locus YLL001W, strain dnm1, stronger effect = lower value): 0.794 (active)
normalized growth (S. cerevisiae deletion strains, locus YLL026W, stronger effect = lower value): 0.679 (active)
normalized growth (S. cerevisiae deletion strains, locus YLL041C, strain sdh2, stronger effect = lower value): 0.811 (active)
normalized growth (S. cerevisiae deletion strains, locus YLR027C, strain aat2, stronger effect = lower value): 0.448 (active)
normalized growth (S. cerevisiae deletion strains, locus YLR039C, strain RIC1, stronger effect = lower value): 0.361 (active)
normalized growth (S. cerevisiae deletion strains, locus YLR058C, strain SHM2, stronger effect = lower value): 0.98
normalized growth (S. cerevisiae deletion strains, locus YLR102C, strain apc9, stronger effect = lower value): 0.515 (active)
normalized growth (S. cerevisiae deletion strains, locus YLR113W, strain HOG1, stronger effect = lower value): 0.719 (active)
normalized growth (S. cerevisiae deletion strains, locus YLR221C, strain rsa3, stronger effect = lower value): 0.363 (active)
normalized growth (S. cerevisiae deletion strains, locus YLR258W, strain gsy2, stronger effect = lower value): 0.561 (active)
normalized growth (S. cerevisiae deletion strains, locus YLR262C, strain YPT6 (second series), stronger effect = lower value): 0.17 (active)
normalized growth (S. cerevisiae deletion strains, locus YLR262C, strain YPT6, stronger effect = lower value): 0.195 (active)
normalized growth (S. cerevisiae deletion strains, locus YLR268W, strain sec22, stronger effect = lower value): 0.193 (active)
normalized growth (S. cerevisiae deletion strains, locus YLR320W, strain mms22, stronger effect = lower value): 0.219 (active)
normalized growth (S. cerevisiae deletion strains, locus YLR342W, strain FKS1 (second series), stronger effect = lower value): 0.331 (active)
normalized growth (S. cerevisiae deletion strains, locus YLR342W, strain FKS1, stronger effect = lower value): 0.72 (active)
normalized growth (S. cerevisiae deletion strains, locus YLR357W, strain rsc2, stronger effect = lower value): 0.901
normalized growth (S. cerevisiae deletion strains, locus YLR370C, strain arc18, stronger effect = lower value): 0.811 (active)
normalized growth (S. cerevisiae deletion strains, locus YLR371W, strain rom2, stronger effect = lower value): 0.285 (active)
normalized growth (S. cerevisiae deletion strains, locus YLR384C, strain iki3, stronger effect = lower value): 0.982
normalized growth (S. cerevisiae deletion strains, locus YLR418C, strain cdc73, stronger effect = lower value): 0.141 (active)
normalized growth (S. cerevisiae deletion strains, locus YML016C, strain PPZ1, stronger effect = lower value): 0.292 (active)
normalized growth (S. cerevisiae deletion strains, locus YML032C, strain rad52, stronger effect = lower value): 0.961
normalized growth (S. cerevisiae deletion strains, locus YML120C, strain ndi1, stronger effect = lower value): 0.924
normalized growth (S. cerevisiae deletion strains, locus YML124C, strain tub3, stronger effect = lower value): 0.981
normalized growth (S. cerevisiae deletion strains, locus YMR058W, strain fet3, stronger effect = lower value): 0.612 (active)
normalized growth (S. cerevisiae deletion strains, locus YMR078C, strain ctf18, stronger effect = lower value): 0.381 (active)
normalized growth (S. cerevisiae deletion strains, locus YMR125W, strain sto1, stronger effect = lower value): 0.284 (active)
normalized growth (S. cerevisiae deletion strains, locus YMR129W, stronger effect = lower value): 0.659 (active)
normalized growth (S. cerevisiae deletion strains, locus YMR205C, strain PFK2, stronger effect = lower value): 0.689 (active)
normalized growth (S. cerevisiae deletion strains, locus YMR223W, strain ubp8, stronger effect = lower value): 0.493 (active)
normalized growth (S. cerevisiae deletion strains, locus YMR231W, strain pep5, stronger effect = lower value): 0.529 (active)
normalized growth (S. cerevisiae deletion strains, locus YMR307W, strain GAS1, stronger effect = lower value): 0.224 (active)
normalized growth (S. cerevisiae deletion strains, locus YNL067W, strain RPL9B, stronger effect = lower value): 0.67 (active)
normalized growth (S. cerevisiae deletion strains, locus YNL071W, strain lat1, stronger effect = lower value): 0.0795 (active)
normalized growth (S. cerevisiae deletion strains, locus YNL183C, strain NPR1, stronger effect = lower value): 0.799 (active)
normalized growth (S. cerevisiae deletion strains, locus YNL209W, strain ssb2, stronger effect = lower value): 0.748 (active)
normalized growth (S. cerevisiae deletion strains, locus YNL233W, strain BNI4, stronger effect = lower value): 0.121 (active)
normalized growth (S. cerevisiae deletion strains, locus YNL248C, strain rpa49, stronger effect = lower value): 0.403 (active)
normalized growth (S. cerevisiae deletion strains, locus YNL250W, strain rad50, stronger effect = lower value): 0.916
normalized growth (S. cerevisiae deletion strains, locus YNL271C, strain bni1, stronger effect = lower value): 0.88 (active)
normalized growth (S. cerevisiae deletion strains, locus YNL298W, strain CLA4, stronger effect = lower value): 0.925
normalized growth (S. cerevisiae deletion strains, locus YNL307C, strain MCK1, stronger effect = lower value): 0.0762 (active)
normalized growth (S. cerevisiae deletion strains, locus YNL322C, strain KRE1 (second series), stronger effect = lower value): 0.911
normalized growth (S. cerevisiae deletion strains, locus YNL322C, strain KRE1, stronger effect = lower value): 0.835 (active)
normalized growth (S. cerevisiae deletion strains, locus YNR049C, strain mso1, stronger effect = lower value): 0.986
normalized growth (S. cerevisiae deletion strains, locus YNR052C, strain pop2, stronger effect = lower value): 0.983
normalized growth (S. cerevisiae deletion strains, locus YOL012C, strain htz1): 0.17 (active)
normalized growth (S. cerevisiae deletion strains, locus YOL147C, strain pex11, stronger effect = lower value): 0.959
normalized growth (S. cerevisiae deletion strains, locus YOR001W, strain rrp6, stronger effect = lower value): 0.976
normalized growth (S. cerevisiae deletion strains, locus YOR061W, strain CKA2, stronger effect = lower value): 0.829 (active)
normalized growth (S. cerevisiae deletion strains, locus YOR069W, strain VPS5, stronger effect = lower value): 0.314 (active)
normalized growth (S. cerevisiae deletion strains, locus YOR070C, strain gyp1, stronger effect = lower value): 0.487 (active)
normalized growth (S. cerevisiae deletion strains, locus YOR080W, strain dia2, stronger effect = lower value): 1.01
normalized growth (S. cerevisiae deletion strains, locus YOR083W, strain WHI5, stronger effect = lower value): 0.554 (active)
normalized growth (S. cerevisiae deletion strains, locus YOR106W, strain vam3, stronger effect = lower value): 0.297 (active)
normalized growth (S. cerevisiae deletion strains, locus YOR136W, strain idh2, stronger effect = lower value): 0.675 (active)
normalized growth (S. cerevisiae deletion strains, locus YOR144C, strain elg1, stronger effect = lower value): 0.962
normalized growth (S. cerevisiae deletion strains, locus YOR184W, strain ser1, stronger effect = lower value): 0.15 (active)
normalized growth (S. cerevisiae deletion strains, locus YOR231W, strain MKK1, stronger effect = lower value): 0.93
normalized growth (S. cerevisiae deletion strains, locus YOR265W, strain rbl2, stronger effect = lower value): 0.686 (active)
normalized growth (S. cerevisiae deletion strains, locus YOR270C, strain vph1, stronger effect = lower value): 0.616 (active)
normalized growth (S. cerevisiae deletion strains, locus YOR290C, strain snf2, stronger effect = lower value): 0.911
normalized growth (S. cerevisiae deletion strains, locus YOR316C, strain cot1, stronger effect = lower value): 0.833 (active)
normalized growth (S. cerevisiae deletion strains, locus YPL051W, strain arl3, stronger effect = lower value): 0.384 (active)
normalized growth (S. cerevisiae deletion strains, locus YPL078C, strain atp4, stronger effect = lower value): 0.954
normalized growth (S. cerevisiae deletion strains, locus YPL106C, strain sse1, stronger effect = lower value): 0.984
normalized growth (S. cerevisiae deletion strains, locus YPL240C, strain hsp82, stronger effect = lower value): 0.625 (active)
normalized growth (S. cerevisiae deletion strains, locus YPL241C, strain CIN2, stronger effect = lower value): 0.523 (active)
normalized growth (S. cerevisiae deletion strains, locus YPL256C, strain CLN2, stronger effect = lower value): 0.895
normalized growth (S. cerevisiae deletion strains, locus YPR119W, strain clb2, stronger effect = lower value): 0.615 (active)
normalized growth (S. cerevisiae deletion strains, locus YPR141C, strain kar3, stronger effect = lower value): 0.983
normalized growth (S. cerevisiae deletion strains, locus YPR163C, strain tif3, stronger effect = lower value): 0.151 (active)
normalized growth (S. cerevisiae deletion strains, locus YPR167C, strain met16, stronger effect = lower value): 0.456 (active)
normalized growth (S. cerevisiae deletion strains, strain wtn01, stronger effect = lower value): 0.196 (active)
normalized growth (S. cerevisiae strains, strain wild type, stronger effect = lower value): 0.114 (active)

— PubChem BioAssay AID1159580 (chemical genetic matrix, 2015)
